Compounds without any hit were thinned out: in the full panel of roughly 83,000, 20% have a hit.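 The test compound was applied at a single concentration to cells in 96-well plates for 48 hours, and percent growth was recorded.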 Unmarked numbers belong to inactive results. Active and inactive are the calls of the source. The calls were made as follows: active = growth percent below 10; inactive = the rest.
Tested on: MDA-MB-468 breast
Experiment: NCI-60 one-dose screen, 48 h (100 = growth as untreated, 0 = no growth, -100 = all killed)
Details: 10 µM unless noted

Compared with `Cn1c(-c2ccccc2)cc(=O)n1-c1ccccc1`, `CC(=O)c1sc(-c2ccccc2)cc1N` is lower in growth: 105% for the first, 91.7% for the second.

First: COc1cc2oc(-c3cccc(C(=O)Nc4ccc5c(c4)OCO5)c3)cc(=O)c2c(O)c1OC
Second: COc1ccc(NC(=O)c2cc(OC)c(OC)c(OC)c2)cc1O
The growth of the first is higher: 54.6% for the first, 29.8% for the second.

First: CCCn1c(=S)sc2c1nc(C)n1c(Nc3ccccc3)nnc21
Second: COc1ccccc1-n1c(-c2csc(NC(C)=O)n2)n[nH]c1=S
The growth of the first is lower: 51.5% for the first, 100% for the second.

Compared with `CN1CC[C@@H]2[C@@]3(C)CC[C@H](O)C(C)(C)[C@@H]3CC[C@@]2(C)[C@]2(C)CC[C@@]3(CO)CCC(C)(C)C[C@@H]3C12` (stereo not given in full), `O=C1CCC23OC(C(O)c4ccccc4N12)C1C(Br)=NOC13` (stereo not given) is higher in growth: 62% for the first, 115% for the second.

Going from `CSc1nccc(-c2c(-c3ccc(F)c(OCc4ccc(F)cc4)c3)nc3sccn23)n1` to `N#Cc1c(-c2ccc(F)cc2)nc(N=Nc2c(O)[nH]c3ccc(Cl)cc23)nc1N1CCOCC1`, the growth rises from 23.3% to 47.1%.

Going from `CCOC(=S)SCc1ccc(Cl)cc1` to `CSc1ccc(N2C(=N)C(=S)N(c3ccc(C)cc3)C2=O)cc1`, the growth rises from 106% to 121%.

First: Cn1c2ccccc2c2c3c(c4c5ccccc5n(C)c4c21)C(=O)OC3
Second: COc1nc2c(c(=O)n1C)N=C1c3ccccc3C(=O)C1C(c1ccccc1)N2 (stereo not given)
The growth of the first is higher: 101% for the first, 82.5% for the second.

Compared with `CC1CN(CCO)CC(C)O1` (stereo not given), `O=S(=O)(O)CC(O)CN1CCN(CCO)CC1` (stereo not given) is lower in growth: 108% for the first, 105% for the second.

First: COC(=O)c1cc(N=C2NC(=O)/C(=C/C=C/c3ccccc3)S2)ccc1O
Second: COc1cc(OC)c(NC(=O)c2cc3ccccc3cc2O)cc1Cl
The growth of the first is lower: 17.5% for the first, 75.7% for the second.

Going from `NNC(=O)Nc1ccccc1` to `Clc1ccc2c(c1)c(-c1ccccc1)nc1nncn12`, the growth rises from 104% to 110%.

Going from `Cc1nc2cncc(C#Cc3cncc(C(=O)Nc4ccc(CN5CCN(C)CC5)c(C(F)(F)F)c4)c3)c2nc1C` to `O=C(CN1CCN(c2cc3c(cc2F)c(=O)c(C(=O)N/N=C/c2ccccc2)cn3C2CC2)CC1)N/N=C\c1ccccc1`, the growth rises from 37.3% to 85.4%.

Compared with `O=C(COCc1c(-c2ccccc2)no[n+]1[O-])Nc1ccc(C(=O)/C=C/c2ccc3c(c2)OCO3)cc1`, `c1ccc2c(-c3nc(N4CCOCC4)c4c5c(sc4n3)CCCCCC5)cccc2c1` is lower in growth: 98.7% for the first, 95.1% for the second.

First: CN1C(=O)C(C2=NN(C=O)C(c3ccc(F)cc3)C2)C(=O)N(C)C1=O (stereo not given)
Second: COc1cc2nc(SCc3cc(OC)c(OC)c(OC)c3)n(-c3ccccc3OC)c(=O)c2cc1OC
The growth of the first is lower: 89.4% for the first, 97.9% for the second.

First: COc1c(O)cc2oc3cc(O)c(CC=C(C)C)c(O)c3c(=O)c2c1C/C=C(\C)CCC=C(C)C
Second: OCCOCCN(Cc1ccccn1)Cc1cc(I)cc(I)c1O
The growth of the first is lower: 82.1% for the first, 88% for the second.

In the case of `O=S(=O)(Nc1ccc2c(c1)OCO2)c1ccc(-c2cnc(C3CC3)o2)cc1`, the growth is reported as -3.85% (active).
`Cc1ccc2nc(NC(=O)CSC(=S)N3CCN(Cc4ccccc4)CC3)sc2c1` was tested, and the growth was -76.4% (active).
In the case of `Cc1nc2sc(C(=O)Nc3cccc(Cl)c3C)c(N)c2cc1C(=O)c1ccccc1`, the growth is reported as -4.28% (active).
`Cc1cc2c(cc1C)[n+](Cc1ccc3ccccc3c1)cn2Cc1ccc2ccccc2c1` was tested, and the growth was -76.4% (active).
With `Cc1ccccc1NC(=O)c1sc2nc(C)c(C(=O)/C=C/c3ccccc3)cc2c1N` the growth was 9.61% (active).
`CCCCCCCCCCCCNC(=O)[C@H]1CSC(c2cc(Br)cs2)N1` (stereo not given in full) was tested, and the growth was -48.7% (active).
With `COc1ncc(-c2ccc3nccc(C#CCCCCC(=O)O)c3c2)cc1NS(=O)(=O)c1ccc(F)cc1F` the growth was -29.4% (active).
In the case of `COc1ccc(C2CC(c3ccc4ccccc4c3)=NN2/C=C2\SC(=S)N(NC(=O)Cc3ccccc3Nc3c(Cl)cccc3Cl)C2=O)cc1` (stereo not given), the growth is reported as 7.11% (active).
For `Nc1n[nH]c2ccc([C@@H]3Nc4cc5c(cc4[C@H]4C6CCC(C6)[C@@H]34)C(=O)NC5)cc12` (stereo not given in full), the growth was -9.96% (active).
In the case of `NCCCOc1cc2ccccc2cc1C(=O)Nc1ccc(Cl)cc1OC(=O)c1cc2ccccc2cc1OCCCN`, the growth is reported as -86% (active).
For `CCCCCCCCCCCC(c1ccccc1)[N+](C)(C)C` (stereo not given), the growth was -45.6% (active).
`CC12OC(CC(O)C1O)n1c3ccccc3c3c4c(c5c6ccccc6n2c5c31)C(=O)N(CCN1CCOCC1)C4=O` (stereo not given) was tested, and the growth was -30.4% (active).
